TNAP act DEA: human TNAP enzyme activators, primary screen, biochemical, luminescent, intermediate phosphate acceptor level; Alkaline phosphatase, tissue-nonspecific isozyme (Homo sapiens), P05186; purified TNAP, CDP-star luminescence, 100 mM DEA, 30 min; active compounds read high; scale: 0 levamisole-inhibited, 1 vehicle-only enzyme; activation factor at 20 µM; 64,000 tested, under 10 active; AID 813, 2007;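 active means activation factor of at least 2 at 20 µM, relative to controls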
Cav3 T inh: Cav3.2 calcium influx blockers – cell-based, Fluo-4 calcium fluorescence, FDSS, MLSMR library, primary screen; Voltage-dependent T-type calcium channel subunit alpha-1H (Homo sapiens), O95180; Cav3.2-expressing cells; active compounds read low; B-score at 10 µM; hit rate 4% among 100,000; AID 449739, 2010;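 active means single-dose well whose peak fluorescence ratio is a statistical outlier from its plate by either plate-standardised score or position-corrected B-score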
PostGolgi ctrl: growth inhibition of yeast control strain, primary screen, counter-screen for post-Golgi transport modulator project. AID 738, 2007. efflux-deficient yeast background strain, growth absorbance A615, 16 h. inhibition, % at 10 µM. hit rate 5% among 98,000
PostGolgi yeast: phenotypic screen on post-Golgi transport, primary screen. post-Golgi transport phenotypic cell assay. inhibition, % at 10 µM. hit rate 0.9% among 98,000;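 further: yeast cells grown in 1536-well plates; yeast grown about 18 h at 30C before absorbance read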
Smad3 inh: Smad3/FoxH1 peptide binding inhibitors, primary screen, biochemical, TR-FRET | Mothers against decapentaplegic homolog 3 (Homo sapiens), P84022 | TR-FRET Smad3/Dy647-FoxH1 peptide binding, europium anti-His | inhibition, % at 25 µM | hit rate 0.29% among 88,000 | AID 630, 2007;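 active means compounds that reduce the energy-transfer binding signal between the protein and its labelled peptide by more than half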;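 further: 0% = Smad3 plus labelled peptide maximal FRET and 100% = peptide-only background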
Target sequence (P84022 whole entry, looked up): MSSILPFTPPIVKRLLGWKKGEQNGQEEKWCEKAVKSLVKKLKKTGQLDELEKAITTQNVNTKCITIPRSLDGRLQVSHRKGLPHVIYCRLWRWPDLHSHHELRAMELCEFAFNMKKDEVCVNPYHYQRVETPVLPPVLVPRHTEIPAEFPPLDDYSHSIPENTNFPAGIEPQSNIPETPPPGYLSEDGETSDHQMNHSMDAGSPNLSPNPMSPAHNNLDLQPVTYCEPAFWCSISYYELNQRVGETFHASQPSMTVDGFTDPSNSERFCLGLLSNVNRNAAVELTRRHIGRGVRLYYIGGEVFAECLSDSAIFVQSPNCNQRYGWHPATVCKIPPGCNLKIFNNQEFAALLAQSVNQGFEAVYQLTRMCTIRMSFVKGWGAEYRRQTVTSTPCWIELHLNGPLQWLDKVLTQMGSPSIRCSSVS
DAT uptake mod: changed hDAT dopamine uptake under cocaine IC80, either direction, primary screen, cocaine antagonist project, cell-based, LLC-PK1 hDAT, [14C]-dopamine uptake, MLSMR; B-score at 10 µM; LLC-PK1 hDAT cells, [14C]-dopamine uptake with cocaine IC80; actives deviate in either direction; AID 449768, 2010; hit rate 1.3% among 110,000; Sodium-dependent dopamine transporter (Homo sapiens), Q01959;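 active means Z score or B-score, a plate-position-corrected score, falls beyond the plate's 99.7% confidence bounds, in either direction; inactive means both scores lie inside the 99.7% bounds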;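 further: scored against the spread of the other compound wells on the same plate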
* marks the source's active call; other numbers are inactive results; nt = no result given. Hits are enriched below; roughly 8.7% of the tested compounds scored in any of these assays. Unless noted, no stated cut-off is given here; in the data, active means inhibition above about 30%; inactive means the rest.

SMILES	TNAP act DEA	Cav3 T inh	PostGolgi ctrl	PostGolgi yeast	Smad3 inh	DAT uptake mod
Cc1cc2oc(=O)cc(CN3CCCCC3)c2cc1C(C)C	0.8	-4.7*	8	-6	-7	0.58
O=C(O)CCOc1ccc2c(c1)OCCO2	0.8	0.15	4	-6	10	-7.6*
Cc1ccc(C(=O)OCC(=O)Nc2sc3c(c2C#N)CCCCC3)cc1NC(=O)c1ccco1	0.8	-3.8*	10	2	7	0.033
O=[N+]([O-])/C(=C\Nc1ccccc1)S(=O)(=O)c1ccccc1	nt	-0.54	23	-1	8	nt
COC(=O)CCP(=O)(O)Cc1ccccc1CP(=O)(O)CCC(=O)OC	1	-1.5	-3	4	16	0.11
O=C(NCc1ccc(F)cc1)c1cc2c(s1)CCCC2	nt	-6.3*	0	9	nt	0.94
O=C(O)c1cccc(N2C(=O)CSC2c2c(F)cccc2Cl)c1 (configuration not stated)	0.9	0.84	1	8	nt	1.4
CCCCn1c(-c2csc3c2CCC(C)C3)n[nH]c1=S (configuration not stated)	nt	-1.6	42*	-3	nt	1
O=C(c1cccc(COc2ccc(Cl)cc2Cl)c1)N1CCN(c2ccccn2)CC1	0.9	-6.2*	68*	4	1	0.75
O=C(Nc1cccnc1)Nc1ccccc1Cl	0.9	-0.13	20	3	-11	0.26
C=CCn1c(NC(C)c2cc(Cl)ccc2O)nc2ccccc21 (configuration not stated)	1.1	nt	32*	-5	-4	nt
COC(=O)C1=C(C)Nc2nnnn2C1c1cc(OC)ccc1OC (configuration not stated)	0.9	1.8	9	-8	-10	2
CN(C)S(=O)(=O)c1cccc(C(=O)NCc2ccco2)c1	0.9	0.42	12	22	-13	-0.16
CCSc1nnc(NC(=O)NCC(F)(F)F)s1	1	-0.0015	-4	45*	2	0.053
O=S(=O)(c1cccc(-c2nc3ccccc3s2)c1)N1CCCC1	0.9	-3.1	34*	10	2	-0.26
CC(C)(C)NCC(O)COc1cccc2c1C[C@H](O)[C@H](O)C2 (some centres not stated)	0.9	nt	nt	nt	nt	0.1
CC1(C)Oc2ccc3ccc(=O)oc3c2/C(=C/NC2CCCCC2)C1=O	nt	-3.9	nt	nt	10	0.18
Cc1nc(-c2ccccn2)sc1C(=O)Nc1ccc(F)cc1F	nt	-0.5	-2	-7	nt	-0.099
C=CCn1c(=O)c2c3c(sc2n2c(Nc4ccccc4)nnc12)CCCC3	nt	0.55	21	8	1	0.48
Cc1cc(Nc2ccccc2)nc(-c2ccccc2O)n1	0.9	nt	37*	17	nt	1
CCOCCCNC(=O)c1ccc(CS(=O)(=O)Cc2cccc(C)c2)o1	0.9	0.91	33*	-11	2	-0.012
O=C(ON=C1CCN(S(=O)(=O)c2ccccc2)CC1)c1cccc(Cl)c1	nt	0.43	1	-5	nt	-0.85
Cc1ccc(C(=O)Nc2ccccc2C(=O)N2CC3(C)CC2CC(C)(C)C3)cc1 (configuration not stated)	nt	-5.9*	41*	2	-1	1.1
CSCCC(NC(=O)c1occc1C)C(=O)O (configuration not stated)	0.9	-0.012	23	9	6	0.55
Cc1cc2ncn(-c3ncnc4sc5c(c34)CCCC5)c2cc1C	nt	-5.7*	39*	-6	-12	1.6
SMILES	TNAP act DEA	Cav3 T inh	PostGolgi ctrl	PostGolgi yeast	Smad3 inh	DAT uptake mod
COC(=O)CSc1cnc2ccccc2n1	nt	0.34	32*	-5	-5	0.19
CC1CC(C(F)F)n2nc(C(=O)O)cc2N1 (configuration not stated)	nt	0.097	2	1	-2	-1.9
CCCCSc1nc(NCc2ccco2)c2c3c(sc2n1)COC(C)(C)C3	nt	-5.7*	10	-2	9	0.041
O=C(CCC(=O)OCC(=O)c1ccc(Cl)cc1Cl)Nc1cccc2cccnc12	nt	-0.7	38*	2	nt	0.25
O=C(Nc1ccccc1C(=O)NC(Cc1c[nH]c2ccccc12)C(=O)O)c1ccco1 (configuration not stated)	1	nt	-10	3	-7	-0.4
C[N@@+]1(CC[N@+]2(C)CCC[C@@H]2c2cccnc2)CCC[C@@H]1c1cccnc1	nt	nt	nt	nt	91*	nt
CCCCCC/C(=N\NS(C)(=O)=O)c1ccccc1	nt	-4.9*	10	-2	-10	-0.24
Clc1ccc(-c2nn3c(-c4ccncc4)nnc3s2)c(Cl)c1	0.9	nt	nt	nt	-8	nt
CCOC(=O)N1CCC(Nc2c(-c3ccc(C)c(C)c3)c(=O)c2=O)CC1	0.9	0.9	9	-5	-11	-1.3
c1ccc(Cn2nnnc2C(c2cccs2)N2CCc3ccccc3C2)cc1 (configuration not stated)	1	-3.8*	19	-9	-1	0.71
CCc1nnc(NC(=O)c2cc3ccccc3oc2=O)s1	0.9	0.054	8	5	3	-8.9*
Cn1c(=O)c2nc(NCc3ccccc3)cnc2n(C)c1=O	1	nt	-1	35*	-2	nt
Cc1cccc(NC(=O)CCOc2ccccc2)c1	nt	0.053	-5	-1	8	-1.9*
CCOC(=O)Cn1c(=N)n(Cc2ccccc2)c2ccccc21	0.8	-0.71	18	-11	nt	-0.81
CCCS(=O)(=O)N1CCc2cc(OC)c(OC)cc2C1	0.9	-0.63	2	2	8	-8.2*
Cc1cccc(C)c1NC(=O)C(c1ccc([N+](=O)[O-])cc1)N1CCCCC1 (configuration not stated)	nt	-5.6*	0	-1	nt	-0.61
Cc1ccc(NC(=O)c2c(C)noc2C)cc1	nt	0.27	-2	-1	5	0.36*
CCc1nnc(NC(=O)CSc2nnc(-c3ccccc3O)n2CC)s1	nt	-4.8	4	-4	-16	0.35
Cc1ccc2[nH]c(=O)c(CN(Cc3ccc4c(c3)OCO4)Cc3nnnn3Cc3ccco3)cc2c1	0.9	-5.8*	10	-12	-2	1.5
COC(=O)c1ccsc1NC(=O)CN1CCN(c2ccc(F)cc2)CC1	0.9	-0.81	26	4	-1	0.46
CN(c1ccccc1C(=O)Nc1ccccc1C(=O)NCc1ccco1)S(C)(=O)=O	1	-0.074	0	1	-4	0.55
COc1ccc(C(NC(C)=O)c2ccc3cccnc3c2O)c(OC)c1 (configuration not stated)	1.3	0.28	nt	nt	2	1*
CN(C(=O)CSc1nnc(-c2ccncc2)n1C)C1CCS(=O)(=O)C1 (configuration not stated)	nt	0.44	10	-2	-1	-0.12

Compound activity: PubChem, several laboratories
